Unmarked numbers belong to inactive results. How the calls were made is not given here.
experiment: inhibitors of hydroxyurea-induced Chk1 phosphorylation, primary screen, imaging, HeLa, phospho-Chk1 antibody, percent positive cells (AID 1186); details: hydroxyurea-induced phospho-Chk1 immunofluorescence imaging, higher = more signal

Row | Compound | z-score
1 | C=CCNC(=O)[C@@H]1[C@H]2C(=O)O[C@H](c3ccccc3)[C@H](c3ccccc3)N2[C@H](c2ccc(O)cc2)[C@@]12C(=O)N(C(=O)OCCOC)c1ccc(C#CCC(C(=O)OC)C(=O)OC)cc12 | -0.0611
2 | CN1C2C=C(c3ccc(CO)cc3)C(C3C(=O)N(C(N)=O)C(=O)C32)C1C1CC1 (centres undefined) | 0.258
3 | COC(=O)[C@]1(Cc2ccccc2CN=[N+]=[N-])N=C(c2ccc(OCCCO)cc2)O[C@@H]1c1ccccc1N=[N+]=[N-] | -0.485
4 | COCCOC(=O)N1C(=O)[C@@]2(c3cc(C#CCC(C(=O)OC)C(=O)OC)ccc31)[C@H](C(=O)N1CCc3cc(OC)c(OC)cc3C1)[C@H]1C(=O)O[C@H](c3ccccc3)[C@H](c3ccccc3)N1[C@@H]2c1ccccc1OCCO | -0.182
5 | COC(=O)C(CC#Cc1ccc2c(c1)[C@]1(C(=O)N2)[C@H](c2ccccc2OCCO)N2[C@H](c3ccccc3)[C@H](c3ccccc3)OC(=O)[C@H]2[C@@H]1C(=O)N1CCN(c2ncccn2)CC1)C(=O)OC | 0.0162
6 | C=CC[C@]1(C(=O)NCCN2CCOCC2)N=C(c2ccc(OCCCO)cc2)O[C@H]1c1ccccc1 | -0.116
7 | CN(C)C(=O)[C@]1(CCS(=O)(=O)c2ccccc2)N=C(c2ccc(OCCCO)cc2)O[C@@H]1c1ccccc1CN=[N+]=[N-] | -0.376
8 | C=CCC(OC(C)=O)[C@@H]1[C@@H](N(Cc2cccc3ccccc23)C(=O)c2ccc(C)cc2)c2cc(OCCCO)ccc2N1C(=O)Cc1ccc2ccccc2c1 (some centres undefined) | -0.648
9 | COCCCNC(=O)[C@@]1(Cc2ccccc2I)c2ccccc2C(=O)N(Cc2ccccc2C(F)(F)F)[C@H]1c1ccc(CO)cc1 | 0.0894
10 | O=C(O)C1=CC[C@H]2C(=O)N(c3ccccc3)C(=O)[C@@H]12 | -0.416
11 | COc1c(C)cc(-c2nc(-c3ccccc3)c3c(c2C)CO[Si]3(C(C)C)C(C)C)cc1C | 0.157
12 | COc1ccc(CCNC(=O)[C@@]2(c3ccc([N+](=O)[O-])cc3)CC(=O)N(C3CCCCC3)[C@@H]2c2ccc(CO)cc2I)cc1 | 0.129
13 | COCCCNC(=O)[C@@]1(CCC(=O)OC(C)(C)C)N=C(c2ccc(OCCCO)cc2)O[C@H]1c1ccccc1 | 0.185
14 | COC(=O)C(CC#Cc1ccc2c(c1)[C@]1(C(=O)N2)[C@H](C(=O)N2CCCCCCC2)[C@H]2C(=O)O[C@H](c3ccccc3)[C@H](c3ccccc3)N2[C@@H]1c1ccc(OCCO)cc1)C(=O)OC | 0.185
15 | CN(C)CCCC[C@@H]1NC(=O)[C@H]2C[C@@H](C(=O)NCCCCCCNC(=O)CS)[C@@H](c3cccc(OCCO)c3)N2C1=O | 0.542
16 | CCCCC(=C=CC[C@@H](O)c1ccccc1OCCO)C[C@@H](O)c1ccccn1 | -0.0323
17 | O=C(N1CCOCC1)[C@]1(CCS(=O)(=O)c2ccccc2)N=C(c2ccc(OCCCO)cc2)O[C@@H]1c1ccccc1 | -0.141
18 | [N-]=[N+]=NCc1ccccc1C[C@@]1(C(N)=O)N=C(c2ccc(OCCCO)cc2)O[C@@H]1c1ccccc1N=[N+]=[N-] | 0.627
19 | CC[C@@H]1C=C(C(=O)O)[C@H](c2cccc(Cl)c2)N1S(=O)(=O)c1ccc(C)cc1 | 0.198
20 | CN1C(=O)C2C(C1=O)C1C=C(CCCO)C2C(C2CC2)N1C (centres undefined) | -0.0182
21 | COCCOC(=O)N1C(=O)[C@@]2(c3cc(C#CC4=CCCCC4)ccc31)[C@H](C(=O)N1CCCCCCC1)[C@H]1C(=O)O[C@H](c3ccccc3)[C@H](c3ccccc3)N1[C@@H]2c1ccccc1OCCO | -0.245
22 | CC[C@@H](O[Si](C#C[Si](C(C)C)(C(C)C)C(C)C)(C(C)C)C(C)C)c1cn([C@H](CO)Cc2ccccc2)nn1 | -0.058

experiment: inhibitors of hydroxyurea-induced Chk1 phosphorylation, primary screen, imaging, HeLa, phospho-Chk1 nuclear intensity (AID 1187); details: hydroxyurea-induced phospho-Chk1 immunofluorescence imaging, higher = more signal; further: test concentration not given here

Row | Compound | z-score
23 | C=CC[C@H](O)c1ccc(O)c(F)c1 | -0.264
24 | COc1ccc([Si](C)(C)[C@@H]2[C@@H](CC(=O)N3Cc4ccccc4C[C@H]3CO)O[C@]3(C(=O)N(Cc4ccc(I)cc4)c4ccccc43)[C@H]2C)cc1 | -0.295
25 | C=C(C(=O)CC[C@@H](OC(=O)c1ccccc1-c1ccccc1C(=O)O)c1ccc(CO)o1)C(C)C | 0.478
26 | CC1CC/C=C\[C@H]2OC34C=CCN(C(C)C)C(=O)[C@H]3N(C(C)CO)C(=O)[C@@H]4C2C(=O)O1 (some centres undefined) | -0.249
27 | O=C1O[C@H](c2ccccc2)[C@H](c2ccccc2)N2[C@H]1[C@@H](C(=O)O)[C@]1(C(=O)Nc3ccccc31)[C@H]2c1ccc(OCCO)cc1 | 0.612
28 | COc1ccc([Si](C)(C)[C@H]2[C@H](CC(=O)N(CCO)Cc3ccccc3)O[C@@]3(C(=O)N(Cc4ccc(N5C(=O)c6cccc7cccc5c67)cc4)c4ccccc43)[C@@H]2C)cc1 | -0.393
29 | CC(C)c1ccc(NN2C(C(O)C3CCCCC3)C=CC3C(=O)N(c4ccccc4)C(=O)C32)cc1 (centres undefined) | -0.566
30 | CC(C)N1C(=O)[C@@]2(Cc3ccccc31)c1ccccc1C(=O)N(Cc1ccccc1C(F)(F)F)[C@H]2c1ccc(CO)cc1 | -0.0497
31 | C=C(C(=O)CC[C@@H](OC(=O)c1ccccc1-c1ccccc1C(=O)O)c1ccc(OCCO)cc1)C(C)C | 0.59
32 | C=C(CCCC)/C(=C/C[C@@H](OC(C)=O)c1ccc(OCCO)cc1)c1cc(C(=O)OC)ccc1OC | 0.765
33 | C=CCOC(=O)[C@H]1[C@@H]2C(=O)O[C@@H](c3ccccc3)[C@@H](c3ccccc3)N2[C@@H](c2ccc(OCCOC(=O)[C@H]3C[C@H]4C(=O)NCC(=O)N4[C@H]3c3ccc(O)cc3)cc2)[C@]12C(=O)Nc1ccccc12 | 0.182
34 | C=C(C(=O)CC[C@@H](OC(=O)c1ccccc1-c1ccccc1C(=O)O)c1cccc(OCCO)c1)C(C)C | -0.0465
35 | COC(=O)C(CC#Cc1ccc2c(c1)[C@]1(C(=O)N2)[C@H](C(=O)NC[C@H](O)c2ccccc2)[C@H]2C(=O)O[C@H](c3ccccc3)[C@H](c3ccccc3)N2[C@@H]1c1ccc(O)cc1)C(=O)OC | 0.557
36 | O=C1C2C=CC(C(O)C3CCCCC3)N(Nc3ccccc3F)C2C(=O)N1c1ccccc1 (centres undefined) | 0.0942
37 | C=CCNC(=O)[C@@H]1[C@H]2C(=O)O[C@H](c3ccccc3)[C@H](c3ccccc3)N2[C@H](c2ccc(O)cc2)[C@@]12C(=O)N(C(=O)OCCOC)c1ccc(C#CCC(C(=O)OC)C(=O)OC)cc12 | -0.187
38 | CN1C2C=C(c3ccc(CO)cc3)C(C3C(=O)N(C(N)=O)C(=O)C32)C1C1CC1 (centres undefined) | 0.169

Row | Compound | z-score
39 | COC(=O)[C@]1(Cc2ccccc2CN=[N+]=[N-])N=C(c2ccc(OCCCO)cc2)O[C@@H]1c1ccccc1N=[N+]=[N-] | -0.543
40 | COCCOC(=O)N1C(=O)[C@@]2(c3cc(C#CCC(C(=O)OC)C(=O)OC)ccc31)[C@H](C(=O)N1CCc3cc(OC)c(OC)cc3C1)[C@H]1C(=O)O[C@H](c3ccccc3)[C@H](c3ccccc3)N1[C@@H]2c1ccccc1OCCO | -0.252
41 | COC(=O)C(CC#Cc1ccc2c(c1)[C@]1(C(=O)N2)[C@H](c2ccccc2OCCO)N2[C@H](c3ccccc3)[C@H](c3ccccc3)OC(=O)[C@H]2[C@@H]1C(=O)N1CCN(c2ncccn2)CC1)C(=O)OC | -0.581
42 | C=CC[C@]1(C(=O)NCCN2CCOCC2)N=C(c2ccc(OCCCO)cc2)O[C@H]1c1ccccc1 | 0.106
43 | CN(C)C(=O)[C@]1(CCS(=O)(=O)c2ccccc2)N=C(c2ccc(OCCCO)cc2)O[C@@H]1c1ccccc1CN=[N+]=[N-] | -0.0306
44 | C=CCC(OC(C)=O)[C@@H]1[C@@H](N(Cc2cccc3ccccc23)C(=O)c2ccc(C)cc2)c2cc(OCCCO)ccc2N1C(=O)Cc1ccc2ccccc2c1 (some centres undefined) | -0.416
45 | COCCCNC(=O)[C@@]1(Cc2ccccc2I)c2ccccc2C(=O)N(Cc2ccccc2C(F)(F)F)[C@H]1c1ccc(CO)cc1 | -0.0472
46 | O=C(O)C1=CC[C@H]2C(=O)N(c3ccccc3)C(=O)[C@@H]12 | -0.647
47 | COc1c(C)cc(-c2nc(-c3ccccc3)c3c(c2C)CO[Si]3(C(C)C)C(C)C)cc1C | 0.0254
48 | COc1ccc(CCNC(=O)[C@@]2(c3ccc([N+](=O)[O-])cc3)CC(=O)N(C3CCCCC3)[C@@H]2c2ccc(CO)cc2I)cc1 | 0.294
49 | COCCCNC(=O)[C@@]1(CCC(=O)OC(C)(C)C)N=C(c2ccc(OCCCO)cc2)O[C@H]1c1ccccc1 | 0.633
50 | COC(=O)C(CC#Cc1ccc2c(c1)[C@]1(C(=O)N2)[C@H](C(=O)N2CCCCCCC2)[C@H]2C(=O)O[C@H](c3ccccc3)[C@H](c3ccccc3)N2[C@@H]1c1ccc(OCCO)cc1)C(=O)OC | 0.331
51 | CN(C)CCCC[C@@H]1NC(=O)[C@H]2C[C@@H](C(=O)NCCCCCCNC(=O)CS)[C@@H](c3cccc(OCCO)c3)N2C1=O | 0.68
52 | CCCCC(=C=CC[C@@H](O)c1ccccc1OCCO)C[C@@H](O)c1ccccn1 | -0.123
53 | O=C(N1CCOCC1)[C@]1(CCS(=O)(=O)c2ccccc2)N=C(c2ccc(OCCCO)cc2)O[C@@H]1c1ccccc1 | 0.0352
54 | [N-]=[N+]=NCc1ccccc1C[C@@]1(C(N)=O)N=C(c2ccc(OCCCO)cc2)O[C@@H]1c1ccccc1N=[N+]=[N-] | 1.02
